# Results filed as inconclusive are left out. Entries that show only a call come without a potency. Calls of active or inactive are those of the source. The call rests on the fitted dose curve; in most records, active means well fitted cell-killing curve with a large enough effect; inconclusive means small, poorly fitted or top-dose-only effect, or effect the other way; inactive means no such curve, though single readings can be large or run the other way.
# Experiment: Quantitative High-Throughput drug screen in 47 multiple myeloma cell lines against the NCATS MIPE library collection: KMS11_JCRBsus cell viability assay (AID 1919873); further: nearly all actives have a fitted effect of over 50% in size
# Settings: KMS11 myeloma viability, CellTiter-Glo ATP luminescence, 48 h; series mostly up to 45.8 µM
# From the text: PI: Beverly A. Mock Ph.D.
# Laboratory of Cancer Biology and Genetics,
# Center for Cancer Research, National Cancer Institute,
# National Institute of Health, Bethesda, Maryland
# Drug resistance and disease progression are common in multiple myeloma (MM) patients, underscoring the need for new therapeutic combinations. […] We hypothesized that effective combinations would reduce MYC expression and enhance p16 activity. […] These preclinical data identify potentially useful drug combinations for evaluation in drug-resistant MM and reveal potential mechanisms of combined drug sensitivity.
# Described herein is the primary MIPE qHTS used to cherrypick compounds. Validated compounds were then further tested for potential synergistic activiy.
# [1] Peat TJ, Gaikwad SM, Dubois W, Gyabaah-Kessie N, Zhang S, Gorjifard S, Phyo Z, Andres M, Hughitt VK, Simpson RM, Miller MA, Girvin AT, Taylor A, Williams D, D'Antonio N, Zhang Y, Rajagopalan A, Flietner E, Wilson K, Zhang X, Shinn P, Klumpp-Thomas C, McKnight C, Itkin Z, Chen L, Kazandijian D, Zhang J, Michalowski AM, Simmons JK, Keats J, Thomas CJ, Mock BA. Drug combinations identified by high-throughput screening promote cell cycle transition and upregulate Smad pathways in myeloma. Cancer Lett. 2023 Aug 1;568:216284. doi: 10.1016/j.canlet.2023.216284. Epub 2023 Jun 24. PMID: 37356470; PMCID: PMC10408729.
# SEQUENCE No. (e.g., 1, 2, 3, etc.); […] (e.g., Cells, Incubation, Reagent, etc.); VALUE and DESCRIPTION.
# 1; Cells; 5 uL; white, solid bottom 1536-well Greiner assay plate.
# 2; Compounds; 23 nL; Kalypsis pin tool (Wako USA) equipped with a 1536-well pin head to transfer to the assay plates.
# 3; Incubation; 48 hours; 37C incubation.
# 4; Reagent;5uL; CellTiter Glo (Promega).
# 5; Detector; 425V; Luminescence; Viewlux PerkinElmer.
# NOTES (numbers refer to Sequence numbers above)
# 1. The cell-based screening methods employed in this study were like those previously published. Briefly, the corresponding myeloma cell lines were screened in 1,536-well plates with 500 cells, 5-uL per well for inhibition of cell viability (assessed by measuring ATP levels with CellTiterGlo).
# 2. NCATS MIPE 4.0 library of approved and investigational drugs were added using the Kalypsis pin tool. Wells treated with DMSO only for 100% viability and media only for 0% viability were used as controls.
# 3. The assay plates were covered and incubated for 48 hours in a 37C, 5% CO2 incubator with controlled humidity.
# 4. After 48 hours, CellTilter-GloTM luminescent substrate mix (Promega) reagent was added to the assay plate and plates we incubated for 5 min at room temperature.
# 5. Signal was measured as median relative luminescence units on a ViewLux (PerkinElmer) multiplate reader.
# [1] Heske CM, Davis MI, Baumgart JT, Wilson K, Gormally MV, Chen L, Zhang X, Ceribelli M, Duveau DY, Guha R, Ferrer M, Arnaldez FI, Ji J, Tran HL, Zhang Y, Mendoza A, Helman LJ, Thomas CJ. Matrix Screen Identifies Synergistic Combination of PARP Inhibitors and Nicotinamide Phosphoribosyltransferase (NAMPT) Inhibitors in Ewing Sarcoma. Clin Cancer Res. 2017 Dec 1;23(23):7301-7311. doi: 10.1158/1078-0432.CCR-17-1121. Epub 2017 Sep 12. PMID: 28899971; PMCID: PMC6636827.
# Potency means the concentration at half of the fitted maximal effect.
row,SMILES,Potency
1,CS(=O)(=O)c1ccc([C@@H](O)[C@@H](CO)NC(=O)C(Cl)Cl)cc1,11.8 µM (active)
2,CCCCc1oc2ccc(NS(C)(=O)=O)cc2c1C(=O)c1ccc(OCCCN(CCCC)CCCC)cc1,11.8 µM (active)
3,COc1cc(NS(=O)(=O)c2ccc(N)cc2)nc(OC)n1,inactive
4,COC(=O)Nc1nc2ccc(C(=O)c3ccccc3)cc2[nH]1,0.332 µM (active)
5,COC(=O)Nc1nc2ccc(S(=O)c3ccccc3)cc2[nH]1 (stereo not given),8.33 µM (active)
6,CCOC(=O)[C@H](CCc1ccccc1)N[C@H]1CS[C@H](c2cccs2)CN(CC(=O)O)C1=O,1.66 µM (active)
7,CC(C)(Sc1cc(C(C)(C)C)c(O)c(C(C)(C)C)c1)Sc1cc(C(C)(C)C)c(O)c(C(C)(C)C)c1,inactive
8,C[C@@H](NCCCc1cccc(C(F)(F)F)c1)c1cccc2ccccc12,inactive
9,CC(C)C1CCC(C(=O)N[C@H](Cc2ccccc2)C(=O)O)CC1 (stereo not given in full),16.6 µM (active)
10,CC(C)(C#N)c1cc(Cn2cncn2)cc(C(C)(C)C#N)c1,inactive
11,COC(c1ccccc1)(c1ccccc1)[C@H](Oc1nc(C)cc(C)n1)C(=O)O,inactive
12,NC(=O)c1cccnc1,inactive
13,O[C@@H](CNC[C@H](O)[C@H]1CCc2cc(F)ccc2O1)[C@@H]1CCc2cc(F)ccc2O1,7.43 µM (active)
14,CC(=O)Oc1ccccc1C(=O)Nc1ncc([N+](=O)[O-])s1,17.1 µM (active)
15,Cn1c(=O)c2c(ncn2CC(O)CO)n(C)c1=O (stereo not given),inactive
16,COc1cc2nc(N3CCCN(C)CC3)nc(NC3CCN(Cc4ccccc4)CC3)c2cc1OC,4.69 µM (active)
17,Cc1nnc(C(=O)NC(C)(C)c2nc(C(=O)NCc3ccc(F)cc3)c(O)c(=O)n2C)o1,inactive
18,CCC(=O)O[C@]1(C(=O)SCF)[C@H](C)C[C@H]2[C@@H]3C[C@H](F)C4=CC(=O)C=C[C@]4(C)[C@@]3(F)[C@@H](O)C[C@@]21C,inactive
19,CC(C)NCC(O)c1ccc(NS(C)(=O)=O)cc1 (stereo not given),inactive
20,CCCc1nc(C)c2c(=O)[nH]c(-c3cc(S(=O)(=O)N4CCN(CC)CC4)ccc3OCC)nn12,2.96 µM (active)

row,SMILES,Potency
1,COc1cccc(N(C)C(=S)Oc2ccc3c(c2)CCCC3)n1,29.6 µM (active)
2,Cc1noc(NS(=O)(=O)c2ccc(N)cc2)c1C,inactive
3,COc1ccc2cc3[n+](cc2c1OC)CCc1cc2c(cc1-3)OCO2,3.32 µM (active)
4,OCc1ccc(-c2nn(Cc3ccccc3)c3ccccc23)o1,inactive
5,O=c1oc2c(O)c(O)cc3c(=O)oc4c(O)c(O)cc1c4c23,inactive
6,CCN(C)C(=O)Oc1cccc([C@H](C)N(C)C)c1,inactive
7,Cc1nnc(NS(=O)(=O)c2ccc(N)cc2)s1,9.35 µM (active)
8,CNCC[C@H](Oc1cccc2ccccc12)c1cccs1,26.4 µM (active)
9,CN1CCN(c2c(F)cc3c(=O)c(C(=O)O)cn4c3c2OCN4C)CC1,inactive
10,CC1=NN(c2ccccc2)C(=O)C1,inactive
11,O=C(O)C1CCCN(CCC=C(c2ccccc2)c2ccccc2)C1 (stereo not given),inactive
12,O=S(=O)(c1cccc2cnccc12)N1CCCNCC1,inactive
13,O=C(O)c1cc(=O)[nH]c(=O)[nH]1,inactive
14,CNS(=O)(=O)Cc1ccc2[nH]cc(CCN(C)C)c2c1,inactive
15,CC(=O)[C@H]1CC[C@H]2[C@@H]3CCC4=CC(=O)CC[C@]4(C)[C@H]3CC[C@]12C,18.7 µM (active)
16,CC(C)OC(=O)C(C(=O)OC(C)C)=C1SC=CS1,inactive
17,CC1(C)[C@H](C(=O)O)N2C(=O)C[C@H]2S1(=O)=O,inactive
18,C[C@]12C=CC(=O)C=C1CC[C@@H]1[C@@H]2C(=O)C[C@@]2(C)[C@H]1CC[C@]2(O)C(=O)CO,inactive
19,CCc1cc(C(N)=S)ccn1,inactive
20,COc1ncnc(NS(=O)(=O)c2ccc(N)cc2)c1OC,inactive

# Source: PubChem BioAssay (NCATS)
